From the supplement of paper PMC10849652
The full data set covers some 8,800 targets. This sample favours those with a hit. About 0.5% of all pairs of compound and target were hits.

Experiments:
Experiment in all cases: log2 fold change, soluble protein after heating vs DMSO (PISA); higher = thermal stabilisation; K562 lysate, 10 uM; active = over 0.2 and 3.5 SD of the protein, either way, in both replicates (recomputed)
[1] = compound: C#Cc1cccc(Nc2ncnc3cc(OCCOC)c(OCCOC)cc23)c1 [erlotinib]
Summary of the method: (§1)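 The values are log-two fold changes in thermal stability compared with solvent controls and come from duplicates. They were obtained by TMTpro 16plex LC-MS/MS, with channel sums equalised, on the supernatant after 21,000xg for 90 min. That supernatant came from crude K562 extract at 1 mg/mL protein treated with 10 μM compound for 30 min, heated for 3 min across 48°C-58°C, pooled and brought to 0.5% NP-40 at 4°C.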

[2] = compound: C/C(=N\NC(=O)C1=CC(=CC=C1)S(=O)(=O)N2CCOCC2)/C3=C(C=CC(=C3)Cl)O
Summary of the method: as §1

[3] = compound: C1=CC(=CC=C1C2=NC3=C(N2)C=C(C=C3)C(=O)N)OC4=CC=C(C=C4)Cl
Summary of the method: as §1

[4] = compound: C1=CC2=C(C=CC(=C2)/C=C\3/C(=O)NC(=NCC4=CC=CS4)S3)N=C1
Summary of the method: as §1

[5] = compound: C1=CC2=NC=CN=C2C=C1/C=C/3\C(=O)NC(=O)S3
Summary of the method: as §1

[6] = compound: C1=CC=C(C=C1)C2=NC(=C(N2)C3=CC=NC=C3)C4=CC(=C(C=C4)Cl)O
Summary of the method: as §1

[7] = compound: C1=CC=C2C(=C1)C3=NNC4=CC=CC(=C43)C2=O
Summary of the method: as §1

[8] = compound: C1CCN(C1)C(=O)NC2=CC=CC(=C2)NC3=NC=C(C(=N3)NCCC4=CN=CN4)Br
Summary of the method: as §1

[9] = compound: C1CN(CCC1(CC2=CC=C(C=C2)Cl)N)C3=NC=NC4=C3C=CN4
Summary of the method: as §1

[10] = compound: C1COCCN1CCN2C3=CC=CC=C3N=C2NC(=O)C4=CC(=CC=C4)[N+](=O)[O-] [IRAK-1-4 Inhibitor I]
Summary of the method: as §1

[11] = compound: C=CC(=O)N1CCC[C@@H](n2nc(-c3ccc(Oc4ccccc4)cc3)c3c(N)ncnc32)C1 [ibrutinib]
Summary of the method: as §1

[12] = compound: CC(=O)c1cnc2ccc(-c3cc(Cl)c(O)c(Cl)c3)nc2c1N[C@H]1CC[C@H](CN(C)C)CC1
Summary of the method: as §1

[13] = compound: CC(C)(C)Cn1c(N)nc2ccc(-c3[nH]c(C(C)(C)C)nc3-c3ccc(F)cc3)nc21 [ralimetinib]
Summary of the method: as §1

[14] = compound: CC(C)(O)CC(=O)NCCn1ccc2ncnc(Nc3ccc(Oc4cccc(C(F)(F)F)c4)c(Cl)c3)c21
Summary of the method: as §1

[15] = compound: CC(C)C1=C2N=C(C=C(N2N=C1)NCC3=CC=CC=C3)NCCCCCCN
Summary of the method: as §1

[16] = compound: CC1=C(C(CC(=O)N1)C2=CC=C(C=C2)C(F)(F)F)C(=O)NC3=C(C=C4C(=C3)C=NN4)F
Summary of the method: as §1

[17] = compound: CC1=C(C2=C(C=C1)C(=O)C3=CC=CC=C3N2CCCN)C
Summary of the method: as §1

[18] = compound: CC1=C(C=C(C=C1)NC(=O)C2=CC(=CC=C2)C(C)(C)C#N)NC3=CC4=C(C=C3)N=CN(C4=O)C
Summary of the method: as §1

[19] = compound: CC1=C(C=C(C=C1)NC(=O)C2=CC(=CC=C2)N(C)C)NC(=O)C3=CC=C(C=C3)O
Summary of the method: as §1

[20] = compound: CC1=CC=C(C=C1)SC2=C3C=C(SC3=CN=C2)C(=O)N
Summary of the method: as §1

Measured: log2 fold change

FARSB (UniProt Q9NSD9)
Chain of UniProt Q9NSD9 (Q9NSD9 whole entry, looked up): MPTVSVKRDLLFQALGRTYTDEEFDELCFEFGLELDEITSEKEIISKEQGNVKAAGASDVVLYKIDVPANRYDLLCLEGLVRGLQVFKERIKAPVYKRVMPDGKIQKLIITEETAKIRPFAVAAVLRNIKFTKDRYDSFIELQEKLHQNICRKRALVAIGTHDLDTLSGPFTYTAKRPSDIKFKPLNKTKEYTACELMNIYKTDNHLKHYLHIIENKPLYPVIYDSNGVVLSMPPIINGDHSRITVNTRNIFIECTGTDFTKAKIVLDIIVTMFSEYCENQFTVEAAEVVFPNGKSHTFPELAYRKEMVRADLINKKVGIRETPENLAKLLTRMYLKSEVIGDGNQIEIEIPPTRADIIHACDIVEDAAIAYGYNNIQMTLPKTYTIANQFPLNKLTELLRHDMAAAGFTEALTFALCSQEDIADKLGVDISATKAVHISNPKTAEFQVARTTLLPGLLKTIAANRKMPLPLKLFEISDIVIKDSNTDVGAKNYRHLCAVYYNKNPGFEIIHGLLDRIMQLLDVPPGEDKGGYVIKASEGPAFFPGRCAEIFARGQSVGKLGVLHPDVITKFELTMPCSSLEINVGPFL
inactive: [1] -0.004 | [2] 0.019 | [3] -0.007 | [4] -0.01 | [5] -0.02 | [6] 0.039 | [7] -0.021 | [8] -0.004 | [9] 0.011 | [10] -0.027 | [11] 0.021 | [12] -0.013 | [13] -0.006 | [14] 0.016 | [15] 0.004 | [16] -0.023 | [17] 0.007 | [18] 0.033 | [19] 0.008 | [20] 0.03

EXOC6 (UniProt Q8TAG9)
inactive: [1] 0 | [2] -0.045 | [3] -0.062 | [4] -0.058 | [5] -0.044 | [6] 0.005 | [7] -0.043 | [8] 0.018 | [9] 0.008 | [10] 0.013 | [11] 0 | [12] 0.072 | [13] 0.034 | [14] -0.018 | [15] -0.049 | [16] 0.048 | [17] 0.049 | [18] -0.022 | [19] 0.042 | [20] 0.01

GATAD2A isoform 3 (UniProt Q86YP4)
inactive: [1] 0.012 | [2] -0.124 | [3] -0.003 | [4] -0.034 | [5] 0.003 | [6] -0.002 | [7] -0.035 | [8] -0.037 | [9] 0.034 | [10] -0.016 | [11] 0.017 | [12] 0.008 | [13] 0.023 | [14] 0.01 | [15] 0.012 | [16] -0.004 | [17] 0.005 | [18] 0.01 | [19] 0.016 | [20] -0.005

FBXO9 (UniProt Q9UK97)
inactive: [1] -0.06 | [2] 0.126 | [3] 0.091 | [4] 0.013 | [5] 0.086 | [6] 0.01 | [7] -0.032 | [8] 0.019 | [9] -0.108 | [10] -0.005 | [11] 0.006 | [12] -0.014 | [13] -0.046 | [14] 0.077 | [15] -0.09 | [16] 0.009 | [17] 0.019 | [18] 0.017 | [19] 0.047 | [20] 0.026

EP300 (UniProt Q09472)
Chain of UniProt Q09472 (Q09472 whole entry, looked up): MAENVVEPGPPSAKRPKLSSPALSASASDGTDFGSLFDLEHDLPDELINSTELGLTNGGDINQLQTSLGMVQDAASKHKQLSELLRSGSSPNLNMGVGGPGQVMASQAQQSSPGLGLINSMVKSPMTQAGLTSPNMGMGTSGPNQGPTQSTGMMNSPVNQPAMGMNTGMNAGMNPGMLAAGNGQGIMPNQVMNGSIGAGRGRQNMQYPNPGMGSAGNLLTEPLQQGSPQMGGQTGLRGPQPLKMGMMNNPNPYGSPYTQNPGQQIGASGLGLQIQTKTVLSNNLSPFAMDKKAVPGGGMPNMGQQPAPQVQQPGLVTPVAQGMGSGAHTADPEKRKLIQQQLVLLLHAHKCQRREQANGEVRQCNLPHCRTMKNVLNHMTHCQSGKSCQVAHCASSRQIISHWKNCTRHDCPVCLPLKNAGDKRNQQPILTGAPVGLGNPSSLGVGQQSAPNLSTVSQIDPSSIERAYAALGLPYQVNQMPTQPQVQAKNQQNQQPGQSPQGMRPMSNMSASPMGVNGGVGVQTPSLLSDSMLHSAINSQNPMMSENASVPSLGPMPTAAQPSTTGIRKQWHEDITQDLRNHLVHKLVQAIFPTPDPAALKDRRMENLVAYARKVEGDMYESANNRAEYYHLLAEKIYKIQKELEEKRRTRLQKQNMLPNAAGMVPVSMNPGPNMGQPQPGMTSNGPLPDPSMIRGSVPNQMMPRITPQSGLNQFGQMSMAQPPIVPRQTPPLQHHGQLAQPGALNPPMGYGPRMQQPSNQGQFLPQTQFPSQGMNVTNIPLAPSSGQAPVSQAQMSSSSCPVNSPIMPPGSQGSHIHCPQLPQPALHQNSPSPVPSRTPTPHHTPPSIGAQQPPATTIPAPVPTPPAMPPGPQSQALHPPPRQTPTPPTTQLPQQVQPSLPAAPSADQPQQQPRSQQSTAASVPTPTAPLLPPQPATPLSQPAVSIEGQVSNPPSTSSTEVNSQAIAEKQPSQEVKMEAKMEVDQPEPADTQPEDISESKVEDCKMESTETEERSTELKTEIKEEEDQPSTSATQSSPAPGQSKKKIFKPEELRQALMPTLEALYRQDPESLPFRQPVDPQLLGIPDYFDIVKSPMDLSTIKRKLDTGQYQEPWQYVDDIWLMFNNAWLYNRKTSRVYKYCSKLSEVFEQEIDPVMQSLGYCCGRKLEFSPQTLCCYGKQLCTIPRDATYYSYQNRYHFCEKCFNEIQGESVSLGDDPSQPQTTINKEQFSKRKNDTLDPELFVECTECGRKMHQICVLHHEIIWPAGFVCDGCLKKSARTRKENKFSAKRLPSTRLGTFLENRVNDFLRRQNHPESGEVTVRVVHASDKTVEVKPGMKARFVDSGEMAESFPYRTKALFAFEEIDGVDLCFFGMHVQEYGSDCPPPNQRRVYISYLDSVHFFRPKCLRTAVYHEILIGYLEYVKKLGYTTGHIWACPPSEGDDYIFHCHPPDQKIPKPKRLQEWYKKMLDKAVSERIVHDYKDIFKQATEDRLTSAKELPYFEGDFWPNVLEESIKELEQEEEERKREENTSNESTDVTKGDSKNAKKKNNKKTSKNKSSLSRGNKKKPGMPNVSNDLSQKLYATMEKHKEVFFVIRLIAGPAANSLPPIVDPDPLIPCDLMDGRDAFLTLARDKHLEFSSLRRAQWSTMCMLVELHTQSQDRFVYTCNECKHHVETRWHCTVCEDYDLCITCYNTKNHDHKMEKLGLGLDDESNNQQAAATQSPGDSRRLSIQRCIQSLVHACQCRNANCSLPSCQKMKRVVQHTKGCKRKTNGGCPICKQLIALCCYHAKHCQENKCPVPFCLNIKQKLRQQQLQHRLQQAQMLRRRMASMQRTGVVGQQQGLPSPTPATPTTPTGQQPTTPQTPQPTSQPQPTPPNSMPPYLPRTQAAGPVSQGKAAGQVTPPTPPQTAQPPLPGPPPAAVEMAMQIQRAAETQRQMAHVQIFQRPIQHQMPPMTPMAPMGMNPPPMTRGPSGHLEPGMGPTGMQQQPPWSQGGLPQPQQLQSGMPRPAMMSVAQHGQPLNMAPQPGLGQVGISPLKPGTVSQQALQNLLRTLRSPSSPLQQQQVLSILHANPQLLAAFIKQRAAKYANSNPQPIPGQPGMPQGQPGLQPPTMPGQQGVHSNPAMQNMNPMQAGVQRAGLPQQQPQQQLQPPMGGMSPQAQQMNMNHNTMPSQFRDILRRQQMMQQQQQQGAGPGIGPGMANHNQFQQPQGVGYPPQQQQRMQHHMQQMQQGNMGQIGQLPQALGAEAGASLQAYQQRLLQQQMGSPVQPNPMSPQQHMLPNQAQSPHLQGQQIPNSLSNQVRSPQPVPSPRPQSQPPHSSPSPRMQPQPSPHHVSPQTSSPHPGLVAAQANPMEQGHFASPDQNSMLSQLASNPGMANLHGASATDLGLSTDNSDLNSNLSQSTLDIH
inactive: [1] 0.017 | [2] 0.011 | [3] -0.024 | [4] -0.017 | [5] 0.078 | [6] -0.015 | [7] -0.019 | [8] -0.033 | [9] 0 | [10] -0.006 | [11] 0.084 | [12] 0.117 | [13] -0.026 | [14] -0.011 | [15] -0.07 | [16] 0.423 | [17] -0.011 | [18] -0.035 | [19] -0.025 | [20] -0.008

EPB41, A0A2R8Y6D0
inactive: [1] 0.134 | [2] 0.064 | [3] -0.187 | [4] -0.012 | [5] -0.004 | [6] 0.066 | [7] -0.004 | [8] -0.042 | [9] 0.054 | [10] -0.071 | [11] 0.04 | [12] 0.007 | [13] 0.171 | [14] 0.094 | [15] -0.061 | [16] -0.012 | [17] 0 | [18] -0.065 | [19] 0.078 | [20] -0.02

FTSJ1 (UniProt Q9UET6)
inactive: [1] -0.008 | [2] 0 | [3] 0.039 | [4] 0.005 | [5] -0.025 | [6] 0.07 | [7] 0.034 | [8] -0.007 | [9] 0.016 | [10] 0.019 | [11] 0.004 | [12] -0.006 | [13] -0.03 | [14] 0.094 | [15] -0.054 | [16] 0.011 | [17] 0.069 | [18] -0.024 | [19] 0.062 | [20] 0.03

G6PD isoform 2 (UniProt P11413)
Chain of UniProt P11413 (P11413 whole entry, looked up): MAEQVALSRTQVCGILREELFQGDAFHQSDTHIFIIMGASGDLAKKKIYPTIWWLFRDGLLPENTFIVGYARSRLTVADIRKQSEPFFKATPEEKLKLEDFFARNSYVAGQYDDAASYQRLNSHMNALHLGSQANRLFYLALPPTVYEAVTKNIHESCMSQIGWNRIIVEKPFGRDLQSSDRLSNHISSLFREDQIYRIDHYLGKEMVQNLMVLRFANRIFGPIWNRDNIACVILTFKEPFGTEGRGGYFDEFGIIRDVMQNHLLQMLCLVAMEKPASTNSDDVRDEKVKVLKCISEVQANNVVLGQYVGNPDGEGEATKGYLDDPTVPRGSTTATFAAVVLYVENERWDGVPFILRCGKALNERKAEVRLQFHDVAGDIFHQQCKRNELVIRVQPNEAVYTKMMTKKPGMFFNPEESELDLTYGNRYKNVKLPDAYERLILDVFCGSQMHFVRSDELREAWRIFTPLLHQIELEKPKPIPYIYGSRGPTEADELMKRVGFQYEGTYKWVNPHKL
inactive: [1] 0.034 | [2] 0.05 | [3] 0.024 | [4] 0.016 | [5] 0.018 | [6] -0.001 | [7] -0.002 | [8] 0.006 | [9] 0.011 | [10] 0.001 | [11] -0.006 | [12] 0.001 | [13] 0.023 | [14] 0.012 | [15] 0.018 | [16] -0.02 | [17] 0.045 | [18] -0.002 | [19] 0.024 | [20] 0.003

GGA2 (UniProt Q9UJY4)
Chain of UniProt Q9UJY4 (Q9UJY4 whole entry, looked up): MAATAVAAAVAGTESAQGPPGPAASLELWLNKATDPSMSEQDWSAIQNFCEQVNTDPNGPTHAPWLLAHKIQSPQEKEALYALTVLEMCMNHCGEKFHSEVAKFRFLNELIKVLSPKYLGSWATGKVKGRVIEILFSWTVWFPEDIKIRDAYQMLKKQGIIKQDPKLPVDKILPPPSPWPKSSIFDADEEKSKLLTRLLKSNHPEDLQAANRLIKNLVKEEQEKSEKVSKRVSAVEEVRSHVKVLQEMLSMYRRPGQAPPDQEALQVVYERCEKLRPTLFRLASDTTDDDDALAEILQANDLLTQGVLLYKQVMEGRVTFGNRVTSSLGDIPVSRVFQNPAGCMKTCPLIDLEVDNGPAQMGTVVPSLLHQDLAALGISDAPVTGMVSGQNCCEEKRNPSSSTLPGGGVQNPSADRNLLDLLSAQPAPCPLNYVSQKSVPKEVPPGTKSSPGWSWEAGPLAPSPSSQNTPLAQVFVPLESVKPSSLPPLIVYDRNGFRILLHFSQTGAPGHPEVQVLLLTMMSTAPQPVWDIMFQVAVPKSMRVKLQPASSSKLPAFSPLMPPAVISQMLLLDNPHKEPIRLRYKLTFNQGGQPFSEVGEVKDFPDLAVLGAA
inactive: [1] -0.014 | [2] 0.042 | [3] 0.064 | [4] 0.016 | [5] 0.019 | [6] 0.014 | [7] -0.054 | [8] 0.074 | [9] 0.034 | [10] 0.01 | [11] -0.007 | [12] 0 | [13] 0.026 | [14] -0.01 | [15] -0.062 | [16] 0.099 | [17] 0.01 | [18] -0.024 | [19] 0.031 | [20] -0.021

EEF1A1P5 (UniProt Q5VTE0)
inactive: [1] 0.014 | [2] -0.054 | [3] 0.023 | [4] 0 | [5] 0.001 | [6] -0.01 | [7] -0.065 | [8] -0.048 | [9] 0.022 | [10] 0.003 | [11] -0.01 | [12] -0.007 | [13] 0.001 | [14] -0.014 | [15] 0.032 | [16] 0.008 | [17] 0.019 | [18] -0.006 | [19] 0.012 | [20] -0.011

FDFT1 (UniProt P37268)
inactive: [1] -0.002 | [2] -0.072 | [3] -0.038 | [4] 0.176 | [5] 0.001 | [6] 0.211 | [7] 0.115 | [8] 0.005 | [9] 0.024 | [10] -0.014 | [11] -0.004 | [12] -0.014 | [13] -0.014 | [14] 0.018 | [15] 0.013 | [16] -0.034 | [17] -0.028 | [18] -0.02 | [19] 0.017 | [20] 0.012

FTSJ3 (UniProt Q8IY81)
Chain of UniProt Q8IY81 (Q8IY81 whole entry, looked up): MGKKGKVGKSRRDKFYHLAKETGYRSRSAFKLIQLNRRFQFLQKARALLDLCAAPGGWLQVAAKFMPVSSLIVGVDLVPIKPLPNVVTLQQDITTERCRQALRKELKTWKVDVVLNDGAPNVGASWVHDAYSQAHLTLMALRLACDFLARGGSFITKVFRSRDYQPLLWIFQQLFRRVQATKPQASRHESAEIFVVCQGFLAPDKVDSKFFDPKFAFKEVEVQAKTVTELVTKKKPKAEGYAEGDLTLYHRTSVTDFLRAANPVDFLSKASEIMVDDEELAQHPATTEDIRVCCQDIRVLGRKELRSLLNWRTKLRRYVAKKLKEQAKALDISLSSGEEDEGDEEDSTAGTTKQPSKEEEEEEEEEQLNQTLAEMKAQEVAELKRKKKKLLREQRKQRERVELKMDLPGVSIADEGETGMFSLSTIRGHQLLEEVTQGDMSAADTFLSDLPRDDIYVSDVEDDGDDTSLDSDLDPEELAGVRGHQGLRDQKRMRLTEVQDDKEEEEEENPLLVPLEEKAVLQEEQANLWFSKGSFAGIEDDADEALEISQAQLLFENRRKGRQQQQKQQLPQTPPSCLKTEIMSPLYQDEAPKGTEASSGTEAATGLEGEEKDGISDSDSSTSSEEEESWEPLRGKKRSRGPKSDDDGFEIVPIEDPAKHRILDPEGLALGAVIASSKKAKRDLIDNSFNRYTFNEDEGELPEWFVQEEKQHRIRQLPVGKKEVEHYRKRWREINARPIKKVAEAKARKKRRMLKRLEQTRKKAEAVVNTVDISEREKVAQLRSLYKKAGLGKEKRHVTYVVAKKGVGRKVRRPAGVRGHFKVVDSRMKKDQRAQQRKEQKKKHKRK
inactive: [1] 0.064 | [2] -0.157 | [3] 0.002 | [4] -0.014 | [5] -0.028 | [6] 0.025 | [7] 0.065 | [8] 0.012 | [9] 0.022 | [10] -0.018 | [11] 0.05 | [12] 0.005 | [13] 0.026 | [14] -0.033 | [15] 0.086 | [16] 0.016 | [17] -0.037 | [18] -0.01 | [19] 0.002 | [20] 0.04

EXOC5 (UniProt O00471)
inactive: [1] 0.022 | [2] -0.021 | [3] -0.041 | [4] 0.033 | [5] -0.006 | [6] -0.013 | [7] -0.016 | [8] 0.005 | [9] 0.006 | [10] -0.011 | [11] -0.015 | [12] 0.012 | [13] 0.04 | [14] -0.003 | [15] -0.016 | [16] 0.008 | [17] 0.003 | [18] -0.024 | [19] 0.041 | [20] -0.013

FAU (UniProt E9PR30)
inactive: [1] -0.026 | [2] -1.8 | [3] -0.059 | [4] -0.048 | [5] 0.016 | [6] -0.016 | [7] 0 | [8] 0.011 | [9] -0.021 | [10] 0.053 | [11] -0.018 | [12] 0.012 | [13] -0.01 | [14] -0.018 | [15] -0.122 | [16] -0.034 | [17] -0.015 | [18] 0.029 | [19] -0.003 | [20] 0.027

ENY2 (UniProt Q9NPA8)
Chain of UniProt Q9NPA8 (Q9NPA8 whole entry, looked up): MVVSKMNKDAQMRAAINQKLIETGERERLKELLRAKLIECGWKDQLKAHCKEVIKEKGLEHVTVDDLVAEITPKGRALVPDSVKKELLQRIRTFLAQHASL
inactive: [1] 0.033 | [2] 0.03 | [3] -0.015 | [4] 0.002 | [5] -0.026 | [6] 0.043 | [7] 0.081 | [8] 0.104 | [9] -0.087 | [10] -0.019 | [11] 0.161 | [12] 0.038 | [13] -0.021 | [14] 0.057 | [15] 0 | [16] -0.069 | [17] 0.066 | [18] 0.075 | [19] -0.052 | [20] 0.035

FNBP1L (UniProt Q5T0N5)
inactive: [1] 0.015 | [2] -0.018 | [3] 0.013 | [4] 0.031 | [5] 0.044 | [6] 0.066 | [7] 0 | [8] -0.012 | [9] -0.061 | [10] -0.016 | [11] 0.034 | [12] -0.006 | [13] 0.055 | [14] -0.082 | [15] -0.003 | [16] 0 | [17] 0.066 | [18] -0.007 | [19] 0.035 | [20] 0.034
